The structures appear in SMILES notation. The campaign covered roughly 190,000 compounds. About 1,300 (0.68%) were called active. The sample holds actives, similar compounds and a random draw of the others, so the mix is not that of the screen. A number with no mark means an inactive call. Rule as the data show it: active = inhibition above about 50%; inactive = the rest.

The target of this assay is Mannose-6-phosphate isomerase (Homo sapiens) (UniProt P34949). Put plainly: MPI inhibition at elevated mannose 6-phosphate – biochemical, fluorescence intensity, high mannose 6-phosphate, primary screen (AID 1220). The settings on record: recombinant PMI enzyme, coupled fluorescence intensity; at 20 µM; hits give high values.
Chain of Mannose-6-phosphate isomerase (Homo sapiens) (P34949 whole entry, looked up): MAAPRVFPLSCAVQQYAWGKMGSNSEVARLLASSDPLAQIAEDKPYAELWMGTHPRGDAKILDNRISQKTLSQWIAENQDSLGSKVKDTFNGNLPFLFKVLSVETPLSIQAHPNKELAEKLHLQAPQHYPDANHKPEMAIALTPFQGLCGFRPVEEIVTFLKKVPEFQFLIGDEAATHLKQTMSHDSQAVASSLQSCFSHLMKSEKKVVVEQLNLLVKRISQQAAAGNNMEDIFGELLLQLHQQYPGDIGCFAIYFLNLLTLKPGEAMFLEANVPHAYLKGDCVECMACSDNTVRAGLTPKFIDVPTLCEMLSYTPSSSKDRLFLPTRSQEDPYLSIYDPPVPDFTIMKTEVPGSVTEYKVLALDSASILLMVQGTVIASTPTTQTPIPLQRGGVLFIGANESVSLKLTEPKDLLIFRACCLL
In the case of `COc1ccc(Cn2cc(C(=O)c3ccccc3)c(=O)c3cc(OC)ccc32)cc1`, the inhibition (commonly the relative decrease from the control value, in per cent) was 15.1%. The figure for `N#CC1=C2SCN(c3ccc(F)cc3)CN2C(=O)CC1c1cccc(F)c1` (stereo not drawn) is 14.8%; for `Cc1ccc2c(Cl)cc(Cl)c(OCC(=O)O)c2n1` it is 9.9%; for `CCOC(=O)c1c(C)nc2c(c1-c1ccccc1)C(=O)c1ccccc1-2` it is -34.4%. Take `Cc1ccc(/C=C/C(=O)Nc2ccc(N(C)C)cc2)o1`: the inhibition was 27.9%. With `Cn1c(CNc2nc3ccccc3n2C)nc2ccccc21`, the inhibition is 3.4%. For the molecule `Cc1cc(O)cc(O)c1C(=O)Cc1ccccc1`, the inhibition is -2.6%. Turning to `O=[N+]([O-])c1ccc2cn[nH]c2c1`, the inhibition was 1.3%.

Turning to `COc1ccc(NC(=O)c2ccc(NC(=O)C(C)C)cc2)c([N+](=O)[O-])c1`, the inhibition is 1.6%.

Regarding `c1cncc(CSc2ccc(-c3cccnc3)nn2)c1`, the inhibition was -3.2%. With `CC(C)C(OC(=O)c1cccs1)C(=O)NCc1ccco1` (stereo not drawn) the figure was 1.8%.

On to `CCCOc1ccc(S(=O)(=O)n2cc(Br)c(=O)[nH]c2=O)cc1`, for which the inhibition was -4.8%. For the molecule `Cn1c(=O)[nH]c(=O)c2c1nc(SCCN1CCOCC1)n2Cc1ccccc1`, the inhibition was 6.9%. In the case of `CCOc1cc(NC(=S)Nc2ccccc2)c(OCC)cc1NC(=O)c1ccccc1`, the inhibition was 7.3%. Consider `CCOc1ccc(Br)cc1/C=N/O`, for which the inhibition is 16.4%. With `C=CCNC(=S)Nc1cccc2ccccc12` the figure was 14.3%; with `COc1ccc(-n2c(C)cc(/C=N/Nc3nnc(C)n3N)c2C)cc1`, -12.8%. For the molecule `O=S(=O)(c1ccccc1)N1CCN=C1SCc1ccc(Cl)cc1`, the inhibition was 51.5% (active). Regarding `O=C1CSc2ccc(C(=O)NCCC3=CCCCC3)cc2N1`, the inhibition was -5.5%.

With `CSc1ccccc1NC(=O)C(=O)c1c[nH]c2ccccc12`, the inhibition was -2.7%. As for `CC1=CC(C)(C)Nc2ccc(OC(=O)c3ccco3)cc21`, the inhibition is 52% (active).

`CCOc1cc(NC(=S)NCC2CCCO2)c(OCC)cc1NC(=O)c1ccccc1F` (stereo not drawn): the inhibition is 53.9% (active). Consider `CCN1CCN(C(c2cccs2)C(C)NC(=O)NC2CCCCC2)CC1` (stereo not drawn), for which the inhibition is 6%. Consider `COc1ccc(CNn2c(-c3cccs3)nc3ccccc3c2=O)cc1OC`, for which the inhibition was 8%. Regarding `Cc1ccc(/C=C/C(=O)OCC(=O)N2CC(=O)Nc3ccccc32)o1`, the inhibition was 55.2% (active). For `CC(C)C(=O)Nc1cccc(-c2csc(-c3ccccc3)n2)c1`, the inhibition was 11.9%. With `COCc1c(C(=O)N/N=C/c2cccc3ccccc23)nnn1-c1nonc1N`, the inhibition was -11.8%.

On to `Nn1c(SCC(=O)NCc2ccccc2)nncc1=O`, for which the inhibition is 11.9%.

For the origin of these results see PubChem BioAssay AID1220 (Sanford-Burnham Center for Chemical Genomics, 2008).
